Screening data: PubChem BioAssay, University of Kansas High Throughput Screening Laboratory
An excerpt weighted towards active compounds, which were near 3.6% of everything screened.
mHTT CaM bind: disrupts binding of mutant huntingtin to calmodulin; P42858; hit rate 3.6% among 190,000; inhibition, % at 15 µM; AlphaScreen His-mHTT/GST-CaM binding, luminescence; AID 1671202;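 note: 0% = both proteins with DMSO and 100% = one protein alone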
Target sequence (P42858 whole entry, looked up, stated change not applied): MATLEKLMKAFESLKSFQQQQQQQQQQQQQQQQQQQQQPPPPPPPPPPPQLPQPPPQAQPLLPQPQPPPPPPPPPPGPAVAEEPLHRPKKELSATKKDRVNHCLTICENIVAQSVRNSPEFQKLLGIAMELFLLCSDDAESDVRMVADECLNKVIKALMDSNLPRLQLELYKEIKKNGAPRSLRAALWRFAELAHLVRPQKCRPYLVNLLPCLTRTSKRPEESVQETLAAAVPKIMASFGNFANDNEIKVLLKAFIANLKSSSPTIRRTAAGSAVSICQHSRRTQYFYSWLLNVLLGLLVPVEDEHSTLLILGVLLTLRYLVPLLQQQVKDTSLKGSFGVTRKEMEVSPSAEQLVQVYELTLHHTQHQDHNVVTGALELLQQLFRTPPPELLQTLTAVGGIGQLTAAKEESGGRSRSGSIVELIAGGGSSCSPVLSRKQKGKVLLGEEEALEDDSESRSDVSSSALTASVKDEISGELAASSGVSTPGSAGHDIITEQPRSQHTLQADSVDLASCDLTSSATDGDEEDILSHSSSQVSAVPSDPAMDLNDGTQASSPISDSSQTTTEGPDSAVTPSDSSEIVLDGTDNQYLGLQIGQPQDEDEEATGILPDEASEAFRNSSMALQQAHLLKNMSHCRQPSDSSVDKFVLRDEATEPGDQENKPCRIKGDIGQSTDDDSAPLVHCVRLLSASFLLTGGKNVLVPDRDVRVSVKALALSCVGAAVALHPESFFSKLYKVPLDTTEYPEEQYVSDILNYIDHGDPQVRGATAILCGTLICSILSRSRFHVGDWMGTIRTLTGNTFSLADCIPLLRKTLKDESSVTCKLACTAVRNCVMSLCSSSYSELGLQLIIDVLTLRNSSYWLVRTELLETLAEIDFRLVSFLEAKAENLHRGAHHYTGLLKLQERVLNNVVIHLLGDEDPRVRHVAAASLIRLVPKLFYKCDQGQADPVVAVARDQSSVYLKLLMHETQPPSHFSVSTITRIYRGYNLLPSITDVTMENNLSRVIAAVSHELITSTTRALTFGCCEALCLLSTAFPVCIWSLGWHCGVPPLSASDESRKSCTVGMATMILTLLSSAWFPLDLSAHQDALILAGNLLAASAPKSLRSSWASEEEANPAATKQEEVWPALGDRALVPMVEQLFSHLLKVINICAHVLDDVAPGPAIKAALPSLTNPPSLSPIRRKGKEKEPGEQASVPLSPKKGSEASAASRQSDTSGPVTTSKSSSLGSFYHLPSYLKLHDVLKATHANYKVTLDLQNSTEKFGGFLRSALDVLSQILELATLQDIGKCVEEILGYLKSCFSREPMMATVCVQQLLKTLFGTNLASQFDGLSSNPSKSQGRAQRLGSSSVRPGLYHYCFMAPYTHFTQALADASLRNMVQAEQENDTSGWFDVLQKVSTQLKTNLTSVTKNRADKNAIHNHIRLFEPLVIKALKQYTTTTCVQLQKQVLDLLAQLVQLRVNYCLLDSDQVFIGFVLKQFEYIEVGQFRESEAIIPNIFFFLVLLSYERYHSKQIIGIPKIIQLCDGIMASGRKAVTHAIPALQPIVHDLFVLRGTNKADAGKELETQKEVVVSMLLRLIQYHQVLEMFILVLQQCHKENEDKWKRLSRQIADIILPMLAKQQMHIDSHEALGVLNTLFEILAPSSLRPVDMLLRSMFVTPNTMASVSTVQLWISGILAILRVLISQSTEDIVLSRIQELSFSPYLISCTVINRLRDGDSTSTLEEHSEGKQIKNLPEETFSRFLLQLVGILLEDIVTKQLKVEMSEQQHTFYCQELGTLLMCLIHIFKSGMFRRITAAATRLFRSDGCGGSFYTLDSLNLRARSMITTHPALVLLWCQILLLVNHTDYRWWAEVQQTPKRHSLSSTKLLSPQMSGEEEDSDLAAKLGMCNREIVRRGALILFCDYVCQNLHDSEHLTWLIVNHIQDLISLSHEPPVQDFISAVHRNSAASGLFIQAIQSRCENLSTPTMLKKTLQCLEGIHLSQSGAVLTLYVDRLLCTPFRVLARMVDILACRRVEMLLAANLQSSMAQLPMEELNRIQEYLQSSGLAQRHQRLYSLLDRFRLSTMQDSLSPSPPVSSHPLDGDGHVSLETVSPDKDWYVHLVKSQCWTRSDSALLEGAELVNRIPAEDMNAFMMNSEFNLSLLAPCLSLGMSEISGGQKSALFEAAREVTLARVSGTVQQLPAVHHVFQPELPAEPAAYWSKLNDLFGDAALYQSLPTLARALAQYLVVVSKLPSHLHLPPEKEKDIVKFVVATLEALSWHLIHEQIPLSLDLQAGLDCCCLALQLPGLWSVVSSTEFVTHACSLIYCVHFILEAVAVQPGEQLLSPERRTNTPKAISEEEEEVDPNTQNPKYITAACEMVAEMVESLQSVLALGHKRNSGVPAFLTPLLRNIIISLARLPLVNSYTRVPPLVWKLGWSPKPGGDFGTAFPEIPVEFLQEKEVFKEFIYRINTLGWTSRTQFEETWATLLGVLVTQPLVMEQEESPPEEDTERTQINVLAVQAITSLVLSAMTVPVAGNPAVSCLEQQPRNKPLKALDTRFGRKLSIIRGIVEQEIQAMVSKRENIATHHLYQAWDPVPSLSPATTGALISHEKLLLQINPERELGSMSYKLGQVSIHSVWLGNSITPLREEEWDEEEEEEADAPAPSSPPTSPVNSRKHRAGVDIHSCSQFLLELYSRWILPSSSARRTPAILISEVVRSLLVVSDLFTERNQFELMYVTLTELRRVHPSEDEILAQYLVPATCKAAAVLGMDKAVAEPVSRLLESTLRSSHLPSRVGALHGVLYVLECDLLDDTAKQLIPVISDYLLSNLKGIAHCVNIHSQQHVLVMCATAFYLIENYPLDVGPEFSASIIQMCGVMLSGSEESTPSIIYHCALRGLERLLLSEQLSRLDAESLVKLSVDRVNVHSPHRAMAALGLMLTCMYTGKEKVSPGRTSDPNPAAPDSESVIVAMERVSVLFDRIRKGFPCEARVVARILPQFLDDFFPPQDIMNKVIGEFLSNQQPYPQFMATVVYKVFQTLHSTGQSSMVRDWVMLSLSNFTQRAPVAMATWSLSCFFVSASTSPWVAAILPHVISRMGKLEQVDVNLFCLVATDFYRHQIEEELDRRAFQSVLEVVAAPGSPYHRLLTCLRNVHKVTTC
Pf apPOL block: Pf-apPOL DNA polymerase inhibition; Recombinant Pf-apPOL, molecular beacon fluorescence, 1.5 h; inhibition, % at 10 µM; hit rate 0.25% among 210,000; AID 1794808
Active calls of the source: *; / = no result given. Cut-off read from the data, not from the text of the source: active = inhibition above about 50%; inactive = the rest.

SMILES | mHTT CaM bind | Pf apPOL block
COc1cccc2c1OC1(C=C2)N(C)c2ccc([N+](=O)[O-])cc2C1(C)C (centres undefined) | 8.0 | 4.7
COc1ccc(OC)c(NC(=O)c2cc(S(=O)(=O)NCc3ccccc3)ccc2F)c1 | 13.0 | -8.2
Cc1nc(C)c(-c2ccc(=O)n(CCNC(=O)C3(c4cccs4)CCCC3)n2)s1 | -14.3 | -1.6
Cc1ccc2c(c1)N(C(=O)Nc1cccc(Cl)c1C)CCO2 | 0.2 | -12.0
COc1ccc(C(=O)N2CCc3c(c(C(=O)NCc4ccccc4)nn3C)C2)cc1 | 55.8* | -10.4
O=C1NC2(CCN(Cc3ccccc3)CC2)N=C1c1cccc(F)c1 | 15.6 | -4.6
COc1cccc(NC(=O)COc2ccc(C)c(C)c2)c1 | -29.5 | -26.1
COCCCN1COc2ccc3c(=O)c(Oc4ccc(C(=O)OC)cc4)c(C)oc3c2C1 | 2.8 | -19.1
CCN(CC)c1ccc(C(NC(=O)C(C)C)c2ccc3cccnc3c2O)cc1 (centres undefined) | 100.0* | 6.1
O=C(Cc1ccc(Cl)cc1)NCCOc1ccc(-c2cccs2)nn1 | -6.2 | -0.6
O=C(Cn1cc(-c2ccc(F)cc2)oc1=O)NC1CCN(Cc2ccccc2)CC1 | 12.6 | -5.6
Cc1ccc(NC(=O)c2noc3c2CC(C)CC3)cc1C (centres undefined) | -1.3 | -2.1
COc1cccc(CNC(=O)c2cnn3c(C)c(Cc4ccccc4Br)c(C)nc23)c1 | 8.0 | -5.3
Cc1nc2nc(CC(=O)NCc3ccccc3)nn2c(C)c1Cc1cccc(Cl)c1 | 63.0* | -4.2
Cc1cc(C)cc(-n2nnc(C(=O)Nc3ccccc3)c2N)c1 | -8.0 | -1.4
Nc1ncnc(SC2=NCCS2)c1[N+](=O)[O-] | 59.0* | -0.3
O=C1c2ccccc2-c2cc(Cl)nc3ccc(Cl)c1c23 | 5.0 | -2.1
Nc1nc(-c2ccccc2)cc(=S)s1 | 51.3* | /
COC(=O)C1=C(N)Oc2c(oc(CO)cc2=O)C1c1ccc(Cl)cc1 (centres undefined) | 2.0 | -2.4
Cc1sc2cc(C(=O)N3CCC(C)CC3)[nH]c2c1CN1CCOCC1 | 68.7* | -7.0
Cn1nc(C(=O)NCc2ccc3c(c2)OCO3)c2c1CCN(C(=O)c1ccc(F)cc1)C2 | 51.2* | -13.6
CCOC(=O)Nc1nc2c(s1)CN(C(=O)c1ccccc1Br)CC2 | 2.6 | 11.0
O=C(NCCCN1CCOCC1)c1cc2nc(-c3ccco3)cc(C(F)(F)Cl)n2n1 | 13.0 | -2.2
O=S1(=O)C=C(Sc2cccc3cccnc23)c2ccccc21 | 68.0* | 5.6
CN1c2ccccc2C(C)(C)C12C=Cc1cc(Br)cc([N+](=O)[O-])c1O2 (centres undefined) | / | -499.2
SMILES | mHTT CaM bind | Pf apPOL block
Cc1ccc(N(C(=O)c2ccccc2)C2C=CS(=O)(=O)C2)cc1 (centres undefined) | -4.0 | -2.7
COc1cc(OC)c(OC)cc1CN1CCc2nc(Nc3ccc(F)cc3)ncc2C1 | 70.2* | -3.9
O=S(=O)(Nc1nc2n(n1)C(c1ccccc1)C=C(c1ccc(Cl)cc1)N2)c1ccccc1 (centres undefined) | 5.0 | -3.0
CC1(C)Cc2c(sc3nc(Nc4ccccc4)n(N)c(=O)c23)CO1 | 53.4* | -6.0
Cc1ccc(N2CCN(C(=O)c3sc(Nc4ccc(F)cn4)nc3C)CC2)cc1 | 78.2* | -5.6
CC1Cc2nc(SCC(=O)N3CCCCC3)n(Cc3ccccc3)c(=O)c2S1 (centres undefined) | 9.0 | 0.5
COc1ccc(-c2c3c(=O)n(C)c(=O)n(C)c3cn2-c2cc(C)c(C)cc2N)cc1 | 50.0 | 67.5*
CCc1ccc(-c2cc(O)cc3sc(=O)oc23)cc1 | 73.0* | 6.4
CC(C)Cn1cc(C(=O)NCc2ccc(F)cc2)c2c3ccccc3n(C)c2c1=O | 9.0 | -1.4
O=c1c(-c2ccccc2)coc2c3c(ccc12)OCN(C1CCS(=O)(=O)C1)C3 (centres undefined) | -1.1 | -4.8
N#CC1=C(N)SC(N)=C(C#N)C1c1ccncc1 | 2.5 | /
Cc1cccc(C)c1NC1=NC(=S)N(c2cccc(O)c2)C12CCC(C(C)(C)C)CC2 (centres undefined) | 56.5* | -117.0
CCc1c(C)c(C#N)c2nc3ccccc3n2c1NCCOC | -3.0 | -0.3
CC1CCN(C(=O)C2c3ccccc3CCN2CC(=O)Nc2ccc(F)cc2Cl)CC1 (centres undefined) | 88.0* | -8.9
O=C1C=CC(=O)C(C2=C3C(=O)N(CCc4ccccc4)CC(=O)N3CCC2)=C1 | 80.0* | -5.2
COCCn1c(C2CCN(C(=O)Cc3ccsc3)C2)nc2cccnc21 (centres undefined) | 1.7 | -4.5
CCN(CC)c1ccc2cc(C(N)=O)c(=Nc3ccc(C)cc3)oc2c1 | 10.0 | 2.6
CC(=O)Nc1ccc(N/C=C(\C#N)c2nc(-c3ccc(C)cc3C)cs2)cc1 | 10.9 | 3.9
O=C(CN1CCN(c2ccc(Cl)cc2)C1=O)N1CCC(O)CC1 | -9.6 | -9.5
Cn1c(C(=O)NCCCN2CCCCC2)cc2c1CCN(Cc1ccccc1)C2 | 93.4* | 6.8
Cc1ccc(NC(=O)c2cc(S(=O)(=O)NCCc3ccccc3)ccc2F)cc1Cl | 5.0 | 1.4
O=C(CNC1=NCCC1)c1ccc(-c2ccccc2)cc1 | 100.0* | -0.8
CC(=O)c1cccc(NC(=O)C2CC(=O)N(c3ccccc3)C2)c1 (centres undefined) | -1.3 | -3.6
Cc1ccc(C(=O)Nc2nnc3ccccn23)cc1 | 24.0 | -7.5
Cc1cc(C)c(S(=O)(=O)Nc2ccc3oc(=O)sc3c2)cc1C | 42.0 | 1.7
SMILES | mHTT CaM bind | Pf apPOL block
O=C(CN1CCC(c2nc(-c3ccc(F)cc3)no2)CC1)NCc1ccco1 | 0.7 | -0.9
COc1cc(C)c(C)cc1S(=O)(=O)Nc1cccc(-c2ccc(N3CCCC3)nn2)c1 | 76.6* | -3.1
CCc1nc2c(NC(=O)c3ccc(Br)cc3)cccn2n1 | -0.2 | 0.7
O=C(Nc1ccc2c(c1)OCCO2)c1n[nH]nc1Nc1ccccc1Cl | -0.1 | -4.9
Cc1sc2ccn(C)c(=O)c2c1C(=O)N1CCCCCC1 | 6.8 | -0.9
O=C1NN(c2ccc(Cl)c(Cl)c2)C(=O)/C1=C/c1ccc(O)c(O)c1 | 73.0* | -1.3
Cc1ccc(N=CC=C2OC(C)(C)C(C)(C)O2)cc1 | 56.0* | -0.8
CC1=CC(=O)C(C(C)C)=CC1=NS(=O)(=O)c1ccc([N+](=O)[O-])cc1 | 50.0 | -6.4
O=C1c2ccccc2C(=O)N1c1ccc(N2C(=O)c3ccccc3C2=O)c(Cl)c1 | 20.0 | -0.5
COc1cc(/C=C2/C(=O)N(c3ccc(C(=O)O)cc3)N=C2C)cc(OC)c1OC | 1.0 | -0.2
O=C1C=CC(=NS(=O)(=O)c2ccc(F)cc2)c2ccccc21 | 100.0* | -4.0
O=C(Nc1c2c(nn1-c1cccc(Cl)c1)CSC2)c1cccc(Cl)c1 | -1.0 | -6.0
CSCCC(C(=O)O)N1C(=O)NC2NC(=O)NC21 (centres undefined) | -4.6 | -8.9
CC(C)(C)c1cc(CCC(=O)NNC(=S)NC(=O)c2ccccc2)cc(C(C)(C)C)c1O | 58.1* | -271.0
COc1cccc(OCCNS(=O)(=O)Cc2ccccc2)c1 | -5.7 | -4.6
Cc1nc(SC(C)C(=O)O)[nH]c(=O)c1C (centres undefined) | -2.8 | 1.5
